The list is not random: actives were taken first. Their share in the collection is about 8%.
MCF10A rereplic – inducers of DNA re-replication in MCF 10A breast cells. AID 624296. MCF 10A DNA re-replication, Hoechst nuclear intensity, 48 h. 2.9% of 350,000 active. Potency, µM (top dose mostly 46.1 µM), inactives show top-dose activity, positive = re-replication, hits mostly activators; note: % of control where 0% means no effect; nearly all actives have a fitted effect of over 50% in size
HT1080 IDH1KD tx – toxicity to HT-1080 IDH1 knockdown cells (counter line) | HT-1080 IDH1 knockdown viability, ATP luminescence, 48 h | Potency, µM (series often up to 46.1 µM), inactives show at the top dose activity, negative = toxicity, most hits filed as cytotoxic | 2% of 360,000 active;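 note: 0% = DMSO wells and -100% = cell-free medium wells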
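% activity derives from luminescence (CellTiter-Glo), normalised to DMSO and no-cell wells. HT-1080-IDH1KD cells, 750/well, had 48 h compound exposure at 37 °C.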
SW480 rereplic – inducers of DNA re-replication in SW480 colon cancer cells. SW480 DNA re-replication, Hoechst DNA content imaging, 48 h. Potency, µM (titrated, usually from 46.1 µM), inactives show at the top dose re-replication activation, usual class: activators. 1.8% of 340,000 active. AID 624297; note: % of control where 0% means no effect; nearly all actives have a fitted effect of over 55% in size
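Readout is total intensity of Hoechst-stained nuclei, excited at 405 nm and collected at 500-530 nm. Compound treatment lasted 48 hr at 37 C in 5% CO2 before staining.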
HT1080-NT tox – kills 2HG-producing HT-1080-NT fibrosarcoma cells. HT-1080-NT fibrosarcoma viability, CellTiter-Glo ATP luminescence, 48 h. Potency, µM (highest dose often 46.1 µM), for inactives: at the top dose activity, negative = less viability, hits mostly cytotoxic. 1.6% of 360,000 active;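 note: NT is the 2HG producing partner of a matched IDH1 knockdown line; 0% = DMSO-treated cells and -100% = media-only wells without cells; nearly all actives have a fitted effect of over 55% in size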
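Read-out is CellTiter-Glo luminescence after 10 minutes at room temperature, following 48 hours' compound treatment of HT-1080-NT cells (750 cells/well, RPMI, 5% FBS, 37 degrees C).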
KB-V1 MDR tox – kills drug-selected multidrug resistant KB-V1 cells | KB-V1 MDR cells viability, CellTiter-Glo, 72 h | Potency, µM (titrated, usually from 46.1 µM), actives largely listed as cytotoxic | 3.4% of 400,000 active | AID 1347076; note: % is set by controls: 0 for no effect and ±100 for the full control effect; nearly all actives have a fitted effect of over 60% in size
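KB-V1 cells (P-gp-expressing MDR subline of KB-3-1) in phenol-red-free DMEM with 10% FBS were exposed to library compounds over a concentration series for 72 h at 37 degrees C. Viability read by CellTiter-Glo luminescence; concentration-effect curves fitted after normalization.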
KB-3-1 cytotox – KB-3-1 parental cell cytotoxicity; KB-3-1 viability, CellTiter-Glo ATP luminescence, 72 h; Potency, µM (doses to about 46.1 µM), hits mostly cytotoxic; 1.4% of 400,000 active; AID 1347075; note: % is set by controls: 0 for no effect and ±100 for the full control effect; nearly all actives have a fitted effect of over 60% in size
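Cells are dispensed, compounds pinned in, plates held at 37 °C for 72 h, then CellTiter-Glo is added and luminescence read after 10 minutes. Cell line: parental KB-3-1 in phenol-red-free DMEM, 10% FBS.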
* hit, by the source's call; i = inactive; ? = inconclusive; . = not tested or not shown; [ ] = remark or other dose. Calls come from the whole dose curve; as a rule, active = well fitted curve in the direction sought with a large enough effect; inconclusive = small, poorly fitted or top-dose-only effect, or another doubt; inactive = no such curve, though single readings can be large; an effect the other way counts as inactive or inconclusive. Potency is the fitted concentration of half-maximal effect.

SMILES	MCF10A rereplic	HT1080 IDH1KD tx	SW480 rereplic	HT1080-NT tox	KB-V1 MDR tox	KB-3-1 cytotox
Cc1ccc(C(C(=O)NCc2ccc(F)cc2)N(Cc2ccco2)C(=O)c2snc(C(N)=O)c2N)o1 (stereo not drawn)	16µM*	-20%	18%	?	?	i
CC(C)c1ccc(Cc2cnc(NC(=O)c3ccc4c(c3)CC(c3ccccc3)OC4=O)s2)cc1 (stereo not drawn)	.	.	.	.	i	i
Cn1c(CCN2CCCCC2)nc2cc(NS(=O)(=O)c3ccccc3)ccc21	12%	?	?	-26%	i	i
COc1ccc(OCC(O)CN2CCC(CN3C(=O)c4cccc5cccc(c45)C3=O)CC2)cc1 (stereo not drawn)	12%	?	?	23µM*	i	i
Cc1c(C(=O)NCc2ccccc2Cl)sc2nc[nH]c(=O)c12	.	.	.	.	i	i
O=C(NCc1ccccc1Cl)c1ccc(-n2cnc3cccnc32)cc1	.	.	.	.	?	i
C=CCn1c(SCC(=O)c2[nH]c(C)c(C(C)=O)c2C)nnc1-c1ccncc1	2%	2%[9.24 µM]	-6%	3%	i	i
CCN(CC)CCCN(Cc1cc2cc(OC)ccc2[nH]c1=O)C(=O)Nc1ccc(F)cc1	2.9µM*	?	?	?	i	i
COc1ccc(Nc2cc(C)nc3ccccc23)cc1	5%	11µM*	-7%	-24%	i	i
CCC1CN(C(=O)Nc2ccc(Br)cc2F)c2ccccc2S1 (stereo not drawn)	.	.	.	.	i	i
CCc1ccc(S(=O)(=O)c2nnn3c2nc(N(CC)Cc2ccccc2)c2cc(Cl)ccc23)cc1	.	.	.	.	i	i
CC1=Nc2cc(C(=O)NC3CCCC3)ccc2Sc2ccc(C)cc21	.	.	.	.	1.3µM*	1.5µM*
CC(=O)Nc1ccccc1OCCCN1CCC(C(O)(c2ccccc2)c2ccccc2)CC1	.	?	.	?	?	i
COc1cc(/C=N/NC(=O)COc2ccc(Cl)cc2)ccc1OS(=O)(=O)c1ccc(C)cc1	17%	?	-1%	?	16µM*	i
Cn1c(-c2ccccn2)[n+](C)c2ccccc21	3%	-3%	24%	8%	i	i
Cc1cc(NO)nc(-c2ccc(Br)cc2)n1	14%	-8%	9%	10µM*	i	i
CCOc1cc(N2CCOCC2)c(OCC)cc1NC(=O)Cc1ccc(OC)c(OC)c1	5%	1%	-1%	-1%	5.8µM*	?
COc1ccc(-n2cc(-c3ccc(OC)c(OC)c3)[nH]c2=S)cc1	-1%	2%	?	2%	i	i
Cn1c(N2CCN(c3ccccn3)CC2)nc2c1c(=O)n(Cc1ccc(Cl)cc1)c(=O)n2C	-4%	6%	8%	7%	?	i
CS(=O)(=O)Nc1cccc(-c2cc(NC=O)c3ncc(-c4ccc(F)cc4)n3c2)c1	.	8.2µM*	.	12µM*	?	i
COc1cccc(CN(C)C(=O)CNC(=O)c2ccc(-c3ccccc3)cc2)c1OC	11%	4.6µM*	-17%	?	?	i
Cc1ccc(O)c(NC(=S)NC(=O)/C=C/c2ccco2)c1	11%	-22%	16µM*	-26%	?	10µM*
CCn1cc(C(=O)N2CCN(c3ccccn3)CC2)c2cc(OC)c(OC)cc2c1=O	-2%	-12%	0%	4%	16µM*	i
CCOC(=O)c1cn(Cc2cccc(Cl)c2)nn1	-1%	5%	-698%	6%	i	i
CCN(CC1COc2ccccc2O1)C(=O)CN1C(=O)NC(C)(c2ccc(C)cc2)C1=O (stereo not drawn)	4%	-3%	-1%	7%	?	i
SMILES	MCF10A rereplic	HT1080 IDH1KD tx	SW480 rereplic	HT1080-NT tox	KB-V1 MDR tox	KB-3-1 cytotox
CN(C)CCC(=O)N1c2ccccc2Sc2ccc(Cl)cc21	?	?	?	-3%	i	i
CN(C)CCCC1Sc2ccccc2Sc2ccccc21 (stereo not drawn)	9%	?	?	23µM*	i	?
COc1ccc(S(=O)(=O)Nc2ccc(F)c(F)c2)cc1Cl	-3%	?	-1%	?	i	i
Cc1ccc(C(c2sc3nc(-c4ccco4)nn3c2O)N2CCOCC2)cc1 (stereo not drawn)	.	.	.	.	i	i
CCOc1cccc2sc(N(CCN(C)C)C(=O)/C=C/c3cccs3)nc12	8.2µM*	?	?	?	i	i
O=C(NCc1ccccc1Cl)c1ccccc1Oc1ccccc1	?	9%	3%	8%	13µM*	i
O=C(NCCN1C(=O)S/C(=C\c2ccccc2F)C1=O)C1=COCCO1	2.6µM*	12µM*	4.1µM*	?	9.2µM*	?
CCCCn1nnnc1SCC(=O)Nc1sc2c(c1C#N)CCCC2	11µM*	?	3%	-1%	?	i
CCCCNc1c(-c2ccc(SC(C)CC)c(OC)c2)nc2ccc(C)cn12 (stereo not drawn)	16µM*	?	?	-16%	?	?
CC1=C(C(=O)OCC2CCCCC2)C(c2ccc(Cl)cc2Cl)CC(=O)N1 (stereo not drawn)	.	.	.	.	i	i
CC1=NN(c2cccc(C(=O)O)c2)C(=O)/C1=C\C=C\c1ccco1	?	0%	?	4%	i	i
CC(=O)[C@@H]1[C@@H](C(=O)c2ccc(C)cc2)[C@]2(C(=O)Nc3ccccc32)[C@H]2C=Cc3cc(F)ccc3N12	16µM*	?	?	?	?	?
Cc1nc2c(c(C)nn2-c2ccccc2)c(C)c1CCC(=O)Nc1ccc(F)cc1	.	.	.	.	i	i
O=C(Nc1ccc2c(c1)OCCO2)C1CCN(S(=O)(=O)c2ccc(Br)s2)CC1	-4%	-2%	?	-23%	10µM*	?
